Here are results for 47 molecules from PubChem BioAssay AID624405 (Broad Institute, 2012).

Among all 1,900 compounds or so, about 250 (13%) were called active. About 4% were inconclusive and are not listed. A selection follows. Potency and affinity values are given separately. Unmarked numbers belong to inactive results.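 How the source made its calls: active means fitted curve reaches 40% rescue activity at or below the top valid dose, in every test run; inconclusive means test runs disagree, some active and some inactive; inactive means every run misses the threshold or moves the wrong way.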

This assay is described as follows: suppressors of statin myotoxicity in myotubes, dose response, cell-based, C2C12 myotubes, ATP luminescence, cherry pick (AID 624405).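 Further: myotubes are challenged with simvastatin at 10 µM to lower ATP.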 To be noted: C2C12 myotubes + simvastatin, 48 h, scaled: DMSO wells 0, geranylgeraniol wells 100; series mostly up to 19.5 µM; rescue activity (ATP increase): at the top concentration.
Regarding `C[C@H]1CCCCO[C@H](CN(C)C(=O)C2CCCCC2)[C@@H](C)CN([C@@H](C)CO)C(=O)c2cc(NC(=O)NC3CCCCC3)ccc2O1`, the “rescue activity (ATP increase)” value is 17.2% [at 21 µM].
The result for `C[C@H]1CCCCO[C@@H](CN(C)S(=O)(=O)c2ccc(Cl)cc2)[C@@H](C)CN([C@@H](C)CO)C(=O)c2cc(NS(C)(=O)=O)ccc2O1` reads -7.17%; that for `C[C@@H]1CN([C@H](C)CO)C(=O)Cc2cc(N(C)C)ccc2O[C@H]1CN(C)Cc1ccc(C(=O)Nc2ccccc2N)cc1`, 19.2%; that for `C[C@@H]1CN([C@H](C)CO)C(=O)c2cc(NC(=O)Nc3ccc(C(F)(F)F)cc3)ccc2O[C@@H]1CN(C)Cc1ccc(C(=O)Nc2ccccc2N)cc1`, 29% [at 21 µM].
The same measure for `C[C@H](CO)N1C[C@H](C)[C@@H](CN(C)Cc2ccc(C(=O)Nc3ccccc3N)cc2)Oc2ccc(NC(=O)Nc3ccc(C(F)(F)F)cc3)cc2C1=O`: 2.2% [at 18 µM].
In the case of `C[C@@H]1CN([C@@H](C)CO)C(=O)c2cc(NC(=O)Nc3ccc(C(F)(F)F)cc3)ccc2O[C@H]1CN(C)Cc1ccc(C(=O)Nc2ccccc2N)cc1`, the “rescue activity (ATP increase)” value is 10.1%.
`CC1=CCn2c(=O)c3ccccc3c(=O)n2C1`: the “rescue activity (ATP increase)” value was 38.7%.
The result for `CCOC(=O)c1cc2ccc(OC)c(OC)c2c(=O)s1` reads -8.38%; that for `COc1ccc(N(Cc2cc(=O)[nH]c3ccccc23)C(=O)c2ccco2)cc1`, 5.33%; that for `Cc1ccnc2nc(C(=O)OCC(=O)c3ccccc3)nn12`, -9.66%.
The same measure for `Cc1cc(C(=O)COC(=O)CN=C2NS(=O)(=O)c3ccccc32)c(C)n1CCc1ccc(Cl)cc1`: -2.48%; for `C[C@@H]1CN([C@H](C)CO)C(=O)c2cccc(NC(=O)C3CCCCC3)c2O[C@H]1CN(C)S(=O)(=O)c1ccc(Cl)cc1`: -3.58%; for `O=C(c1cnn2c(C(F)F)cc(-c3ccccc3)nc12)N1CCc2ccccc21`: -40%.
The same measure for `CCC(C)NC(=O)Cn1c(=O)n(CCCC(=O)NCc2ccccc2Cl)c(=O)c2ccccc21` (configuration not stated): -3.94%; for `CCOC(=O)c1cc(=O)n(Cc2ccccc2C)c2ccccc12`: 20.2%.
As for `C[C@H](CO)N1C[C@H](C)[C@H](CN(C)C(=O)Nc2cccc3ccccc23)OCCCC[C@H](C)Oc2ccc(NS(=O)(=O)c3ccc(Cl)cc3)cc2C1=O`, the “rescue activity (ATP increase)” value was 16.9%.
The result for `C[C@@H]1CN([C@@H](C)CO)C(=O)c2cc(NC(=O)c3ccncc3)ccc2O[C@@H](C)CCCCO[C@@H]1CN(C)Cc1ccc(C(F)(F)F)cc1` reads 21%.
Consider `CC(=O)c1c(C)[nH]c(C(=O)CSc2nnc(C3CCCCC3)n2N)c1C`, for which the “rescue activity (ATP increase)” value is 18.1%.
The same measure for `CC1CSc2nc3sc4c(c3c(=O)n21)CCCC4` (configuration not stated): 20.3%; for `O=C(Oc1ccc(C(=S)N2CCOCC2)cc1Br)c1ccccc1F`: -12.4%.
The result for `COc1cc2c(N3CCOCC3)cc(O)c(CC(=O)Nc3ccccc3)c2cc1OC` reads -14.5%; that for `C[C@@H]1CN([C@H](C)CO)S(=O)(=O)c2ccc(/C=C/c3ccccc3)cc2O[C@@H]1CN(C)C(=O)NC1CCCC1`, 2.94%; that for `COc1ccc(S(=O)(=O)Nc2ccc3c(c2)CC(=O)N([C@@H](C)CO)C[C@H](C)[C@@H](CN(C)Cc2ccc(Cl)c(Cl)c2)O3)cc1`, 27.9%.
The same measure for `Cc1ccc(S(=O)(=O)NNC(=O)c2snnc2C)cc1`: -7.58%.
Take `COC(=O)c1cn(Cc2ccc(C(F)(F)F)cc2)cc(F)c1=O`: the “rescue activity (ATP increase)” value is -11.3%.
As for `Cc1ccc(N2N=C(C(=O)O)CCC2=O)cc1Cl`, the “rescue activity (ATP increase)” value was 16.1%.
The result for `CC(C(=O)NCC1CCCO1)n1cccc1C(=O)c1ccccc1` (configuration not stated) reads 13%.
The same measure for `C=C(C)C1CC=C(C)/C(=N/NC(=O)c2ccc(NC(=O)CC)cc2)C1` (configuration not stated): -9.09%; for `COc1ccc(NC(=O)c2cc(-c3cccs3)on2)cc1`: -2.21%; for `C/C(=N/Nc1nc(-c2ccc(Cl)cc2)cs1)c1cccs1`: -40.2%.
The result for `c1ccc(Nc2nc(-c3cccs3)cs2)nc1` reads 26%; that for `Cc1cc(C(=O)Nc2ccc3c(c2)C(=O)N(C)[C@@H]2CC[C@@H](CC(=O)N[C@H](C)c4ccccc4)O[C@@H]2CO3)no1`, 26.1%.
Consider `CC(C)[C@H](NS(=O)(=O)c1ccccc1)C(=O)OCC(=O)NC(=O)NC1CCCCC1`, for which the “rescue activity (ATP increase)” value was -10.8%.
Consider `CCOC(=O)N1CCN(C(=O)Cc2ccsc2)CC1`, for which the “rescue activity (ATP increase)” value was -30.6%.
As for `C[C@@H]1CN([C@@H](C)CO)C(=O)c2cccc(NS(=O)(=O)c3cccs3)c2O[C@@H]1CN(C)C(=O)Nc1ccc(C(F)(F)F)cc1`, the “rescue activity (ATP increase)” value is -7.49%.
The result for `C[C@H](CO)N1C[C@H](C)[C@H](CN(C)C(=O)Nc2ccc(F)cc2)OCCCC[C@H](C)Oc2ccc(NC(=O)Cc3ccccc3)cc2C1=O` reads -7.95%; that for `Fc1ccc(CSc2nnc(CN3CCOCC3)n2-c2ccccc2)c(Cl)c1`, -26.3%; that for `COc1ccc(S(=O)(=O)Nc2ccc3c(c2)CC(=O)N([C@@H](C)CO)C[C@@H](C)[C@H](CN(C)Cc2ccc(Cl)c(Cl)c2)O3)cc1`, 19.7%.
The same measure for `COc1ccc(CN(C)C[C@@H]2Oc3ccc(NS(=O)(=O)c4ccc(F)cc4)cc3CC(=O)N([C@H](C)CO)C[C@H]2C)cc1`: 35.2% [at 21 µM]; for `COc1ccc(S(=O)(=O)Nc2ccc3c(c2)C(=O)N([C@H](C)CO)C[C@H](C)[C@H](CN(C)S(=O)(=O)c2ccc(F)cc2)OCCCC[C@@H](C)O3)cc1`: 19.6%; for `COc1ccc(S(=O)(=O)Nc2ccc3c(c2)CC(=O)N([C@@H](C)CO)C[C@H](C)[C@H](CN(C)Cc2ccc(Cl)c(Cl)c2)O3)cc1`: 14.6%.
The same measure for `COc1ccc(S(=O)(=O)Nc2ccc3c(c2)C(=O)N([C@@H](C)CO)C[C@@H](C)[C@@H](CN(C)S(=O)(=O)c2ccc(F)cc2)OCCCC[C@H](C)O3)cc1`: 28.1%; for `C[C@@H]1CN([C@@H](C)CO)C(=O)Cc2cc(NS(=O)(=O)c3ccc(Cl)cc3)ccc2O[C@H]1CN(C)Cc1ccc(-c2ccccc2)cc1`: 28.9%.
For the molecule `C[C@H]1CN([C@@H](C)CO)C(=O)Cc2cc(NS(=O)(=O)c3ccc(F)cc3)ccc2O[C@H]1CN(C)Cc1ccccc1`, the “rescue activity (ATP increase)” value is 29.1%.
The result for `COc1ccc(CN(C)C[C@@H]2Oc3ccc(NS(=O)(=O)c4ccc(Cl)cc4)cc3CC(=O)N([C@H](C)CO)C[C@H]2C)cc1` reads 34.8%; that for `COc1ccc(N=C2S/C(=C\c3cc(C)n(C)c3C)C(=O)N2CC(C)C)cc1`, -33.1%.
The same measure for `COc1ccc(NC(=O)Nc2ccc3c(c2)C(=O)N([C@H](C)CO)C[C@H](C)[C@H](CN(C)Cc2ccc(C(F)(F)F)cc2)OCCCC[C@H](C)O3)cc1`: -42.8%.
